Only a selection was taken, and hits are over-represented in it overall.
Tg IFNy HTS = T. gondii growth inhibition under IFN-gamma. Toxoplasma gondii growth in IFN-gamma-treated host cells; stronger effect = lower value. activity change, negative = inhibition, % (concentration not given with the values). hit rate 3.8% among 69,000; in the data active = activity change below about -70%, passing the limit was not always enough;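 note: host cells are HeLa cells infected with Toxoplasma gondii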
Large screens that a line does not name were inactive.

O=C(NCc1cc(F)cc(F)c1)c1c(O)c2cccnc2n(-c2cccc(F)c2)c1=O	none
O=C(Nc1ccccc1Sc1c(Cl)cncc1Cl)c1cccs1	none
CO[C@H]1CC(O[C@@H]2/C(C)=C/C[C@@H]3C[C@@H](C[C@]4(C=C[C@H](C)[C@@H](C5CCCCC5)O4)O3)OC(=O)[C@@H]3C=C(C)[C@@H](O)[C@H]4OC/C(=C\C=C\[C@@H]2C)[C@]43O)O[C@@H](C)C1O[C@H]1C[C@H](OC)[C@@H](O)[C@H](C)O1 (stereo partly drawn)	Tg IFNy HTS -73
Cc1ncsc1-c1ccn(CC(=O)Nc2ccnn2C2CCCCC2)n1	none
C[C@@H]1CN([C@@H](C)CO)C(=O)Cc2cc(NC(=O)C3CCCCC3)ccc2O[C@@H]1CN(C)Cc1ccc(Cl)c(Cl)c1	Tg IFNy HTS -87.0
COCC(=O)N1C[C@H]2CCC[C@]2(COc2cccnc2)C1	none
CN(CC(=O)O)C(=N)N	none
Cc1nc2cc(-c3ccccc3)sc2c(=O)n1N	Tg IFNy HTS -107
COC(=O)c1c(NCCc2c[nH]c3ccccc23)c2ccccc2[nH]c1=O	Tg IFNy HTS -89
CCc1nc(-c2noc3ccc(C(=O)N(C)CCOC)cc23)co1	none
COC(=O)c1ccccc1NC(=O)COc1nc(C)nc2ccccc12	none
COc1cc2c(=O)c(-c3ccc(O)cc3)coc2cc1O	none
COc1cccc(Cl)c1-c1cnc(-n2cnnc2)cc1C	none
Cc1ccc(-c2nnc(-c3ccccc3)n2-c2ccc(C)cc2)cc1	none
CN(Cc1ncc[nH]1)Cc1ccc(C2CCCCO2)o1 (stereo not drawn)	none
COCCN1CC2(CCN(C(=O)c3csnn3)CC2)c2ccccc21	none
COc1cc(C(=O)N2CCc3c([nH]c4ccccc34)C2c2ccc(SC)cc2)cc(OC)c1OC (stereo not drawn)	none
O=c1cc(-c2ccc(O)cc2)oc2ccc(O)cc12	Tg IFNy HTS -86.6
CCc1c(C)c2ccc(OCC(=O)OC(C)C)c(C)c2oc1=O	none
COCC1(N(C)C(=O)CCNC(=O)c2ccc(F)cc2)CC1	none
COc1ccc(-c2cc(-c3ccc(OC)cc3)nc(-c3ccc(C)o3)c2)cc1	none
O=C1N(c2cncnc2)CCC12CCN(c1ncc(F)cn1)CC2	none
OC1(C(F)(F)F)CC(c2ccncc2)=NN1 (stereo not drawn)	none
Cc1nc(CC(=O)N2CCOC(C(=O)NC3CCCC3)C2)cs1 (stereo not drawn)	none
Cc1oc(-c2ccccc2)nc1CSc1nc2c(c(=O)[nH]1)CN(Cc1ccccc1)CC2	none
COCCN(C)C(=O)C1CC2(CO1)CN(Cc1ccc(OC)cc1)c1ccccc12 (stereo not drawn)	none
CC(C)C1=NOC(CC2(C(=O)O)CCOCC2)C1 (stereo not drawn)	none
C=CCC1(OC)CCN(C(=O)c2coc(Cn3cnc4ccccc43)n2)CC1	none
O=C1Cc2cc(-c3ccc4c(c3)OCO4)ccc2N1	Tg IFNy HTS -75
COc1ccccc1C(=O)C1C(=O)NC23CCN(C)CC2C1c1cc(Cl)ccc1O3 (stereo not drawn)	Tg IFNy HTS -87
OC(CN1CCCC(COc2ccccc2F)C1)c1cccs1 (stereo not drawn)	none
Cc1ccc(CS(=O)(=O)N2CCC3(CN(c4ccccc4)C(=O)CN3C)C2)cc1 (stereo not drawn)	none
Cc1ccc(S(=O)(=O)Nc2cnc3ccccc3c2)cc1	none
CCCc1cc(CNC(=O)c2cnn(-c3ccc(F)cc3)c2)on1	none
Cc1ccc(C(=O)N2CCC3OCCCC3(COCC3CC3)C2)cn1 (stereo not drawn)	none
CCc1ccccc1S(=O)(=O)N1CCC2(CC1)Nc1ccc(Cl)cc1-n1cccc12	none
CCn1c(C2CCCN(C(=O)CCN3CCCCCC3=O)C2)nn(C)c1=O (stereo not drawn)	none
CN(C)C(=O)CN1CCCn2cnc(COCC3CC3)c2C1	none
O=C(O)COCCN1CCN([C@H](c2ccccc2)c2ccc(Cl)cc2)CC1	none
CN(C)CCOCC1CN(Cc2nccs2)Cc2ccnn2C1 (stereo not drawn)	none
CS(=O)(=O)c1cccc(C(=O)Oc2ccccc2)c1	none
CC(C)CNC(=O)C1=NOC2(CCN(Cc3ccc(C(C)C)cc3)C2)C1 (stereo not drawn)	Tg IFNy HTS -82.4
Cc1nccc(-c2cccc(NCc3cccs3)c2)n1	none
Cc1cccc(C)c1NC(=O)c1c(O)c2ccccc2n(-c2ccccc2)c1=O	Tg IFNy HTS -105
